DYRK1A inh = inhibitors of rat Dyrk1A kinase | 0.43% of 310,000 active | Q63470 | inhibition, % at 12.5 µM | ADP-Glo luminescence, NFATc1 peptide | AID 504441; in the data active = inhibition above about 50%;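 note: plate controls were vehicle with enzyme for no effect and no enzyme for full effect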
PP5 inh = inhibitors of human protein phosphatase 5 (PP5); P53041; purified PP5c, OMFP substrate fluorescence; inhibition, % at 6.7 µM; 0.18% of 320,000 active;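 active = inhibition above the campaign's mean inhibition across all tested compounds plus 3 SD, cut at about 9.5% in these data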;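 note: 0% = DMSO only and 100% = 100 µM cantharidin control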
Target sequence (P53041 whole entry, looked up): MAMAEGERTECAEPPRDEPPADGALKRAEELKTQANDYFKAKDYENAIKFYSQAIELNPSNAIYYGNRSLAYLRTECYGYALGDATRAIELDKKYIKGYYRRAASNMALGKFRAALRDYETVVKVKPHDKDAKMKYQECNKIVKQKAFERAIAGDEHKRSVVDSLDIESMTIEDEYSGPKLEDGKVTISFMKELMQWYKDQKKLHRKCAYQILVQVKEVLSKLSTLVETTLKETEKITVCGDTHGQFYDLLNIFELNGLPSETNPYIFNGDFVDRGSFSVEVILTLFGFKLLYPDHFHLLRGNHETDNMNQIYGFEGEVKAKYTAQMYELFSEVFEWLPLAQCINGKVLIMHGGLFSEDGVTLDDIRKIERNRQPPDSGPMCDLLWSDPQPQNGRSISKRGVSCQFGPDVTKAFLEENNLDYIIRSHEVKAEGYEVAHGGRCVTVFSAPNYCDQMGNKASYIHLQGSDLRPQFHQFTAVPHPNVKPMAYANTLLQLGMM
HIF act = HIF pathway transcriptional activation; U2OS HRE-luciferase reporter, luminescence; normalized: DMSO 0%, desferrioxamine 100%; activation, % at 7.5 µM (by protocol); 0.32% of 300,000 active; AID 1910;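 active = mean activation of at least 10% of the iron chelator positive control signal, with at least half of replicates also reaching 10%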
STK33 kinase inh = human STK33 kinase inhibition. AID 2661. Q9BYT3. inhibition, % at 10 µM. purified STK33, MBP phosphorylation, ADP-Glo luminescence. 0.073% of 320,000 active;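 active = inhibition at or above 25%, using the most active replicate where run in duplicate; inactive = inhibition below 25%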
PP1 inh = blocks human PP1-alpha phosphatase, a PP5 counter-screen; P62136; purified PP1alpha, OMFP fluorescence; inhibition, % at 6.7 µM; 0.9% of 320,000 active; AID 2235;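 active = inhibition above the mean inhibition of all tested compounds plus 3 SD, computed separately for each screening campaign, cut at about 15% in these data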
PP1 confirm = human PP1 phosphatase inhibition, confirmation | 52% of 1,900 active | shares compounds with PP1 inh | AID 2358 | purified PP1alpha, OMFP substrate fluorescence | inhibition, % at 6.7 µM;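 active = mean PP1 inhibition above a set limit taken from the earlier primary screen, cut at about 15% in these data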
PP5 inh counter = inhibits human PP5 phosphatase in PP1 counter-screen. shares compounds with PP1 inh. purified PP5c, OMFP fluorescence. inhibition, % at 6.7 µM. 4% of 1,900 active;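 active = mean PP5 inhibition over triplicate wells above about 9.5% taken from the earlier PP1 screen, limit read from the data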
Starred values were filed as active, the others as inactive; . = no result given. Compounds with a hit are over-represented: about 1.5% of the library has one in this group of screens.

SMILES	DYRK1A inh	PP5 inh	HIF act	STK33 kinase inh	PP1 inh	PP1 confirm	PP5 inh counter
Cc1ccc(S(=O)(=O)N2[C@@H](c3ccc(F)cc3)C(C(=O)O)=CC[C@H]2c2ccc(C(C)C)cc2)cc1	-3	4	.	-1	19*	12	3
CN(C)C(=N)c1n[nH]nc1SCc1ccc(Cl)c(Cl)c1	4	-1	0	0	25*	-3	-6
Cc1ccc(C)c(N2CCN(C(=O)c3ccc(Cn4c(=S)[nH]c5ccc(N6CCOCC6)cc5c4=O)cc3)CC2)c1	.	3	1	-2	30*	13	-2
Cc1cccc(NC(=O)C(CCC(N)=O)NC(=O)OCc2ccccc2)c1 (stereo not drawn)	2	4	-1	-1	-9	.	.
Cc1ccc(-n2nc(C(=O)O)cc2-c2ccc(Cl)cc2)cc1	2	-2	0	0	47*	47*	3
O=[N+]([O-])c1ccc(SCCO)nc1SCCO	10	0	0	0	-6	.	.
CCOc1ccc(N(C)Cc2cc(=O)oc3ccc(OCC)cc23)cc1	6	.	-1	-1	.	.	.
Cc1ccc(S(=O)(=O)Nc2ccc(Cl)cc2)cc1NC(=O)c1cc2c(s1)CCCC2	-7	4	0	-1	5	.	.
CCOC(=O)c1cnc(COc2ccc(OC)cc2)[nH]c1=O	-5	0	0	-2	-8	.	.
CN(C)CCCN=Cc1c(-c2ccccc2)[nH]n(-c2nc3ccccc3s2)c1=O	20	3	-1	0	26*	4	-3
CSCCC(NC(=O)c1cccc([N+](=O)[O-])c1)C(=O)O (stereo not drawn)	0	2	0	-1	2	.	.
CCCCC(=O)NC(c1cccs1)c1cc(Cl)c2cccnc2c1O (stereo not drawn)	-4	-1	34*	-4	20*	24*	-4
COc1cc(/C=C/c2ccc3cccc([N+](=O)[O-])c3n2)ccc1OCC(=O)O	46	1	0	2	-2	.	.
COc1cccc(/C=N/Nc2ncnc3c2ncn3Cc2ccccc2)c1O	-2	3	68*	-1	20*	27*	-1
CCCCCCSc1cccc(-c2nc3ccccn3c2NCc2ccccc2)c1	2	.	.	-1	.	.	.
COc1cc(/C=C2\CCn3c2nc2cc(C(=O)O)ccc2c3=O)ccc1OC(F)F	-3	-1	-4	-1	-1	.	.
O=C(Nc1ccc(N2CCCC2)cc1)c1ccc2ccccc2c1	0	2	2	0	21*	0	-5
CCCCC(C(=O)NC1CCCC1)N(C(=O)c1snc(C(N)=O)c1N)c1ccc(C)cc1 (stereo not drawn)	10	1	0	-2	2	.	.
CCOc1cc(/C=C2\SC(=Nc3ccc(CC)cc3)NC2=O)ccc1OCC(=O)O	8	-1	-27	1	22*	8	-1
NC(=O)c1cc2cc(Br)ccc2oc1=NCc1ccccc1	15	0	1	-2	-1	.	.
COC(=O)C1=C(C)N(C)C(=O)NC1c1c(O)ccc2ccccc12 (stereo not drawn)	-3	-1	-1	0	-5	.	.
Cc1ccc(S(=O)(=O)n2ccc3c(OCCOCCSCC(NC(=O)OC(C)(C)C)C(=O)O)cccc32)cc1 (stereo not drawn)	-3	6	-2	-1	21*	9	4
Cc1ccc(C(=O)Nc2ccc(S(=O)(=O)Nc3cnc4ccccc4n3)cc2)cc1	5	4	1	-2	3	.	.
CC(=O)NCCc1ccc(C(=O)CSc2nnc(C3CC3)n2C2CC2)cc1	.	-1	.	0	-4	.	.
c1ccc(CCNc2nc(-c3cccnc3)cs2)cc1	-2	1	1	0	1	.	.
SMILES	DYRK1A inh	PP5 inh	HIF act	STK33 kinase inh	PP1 inh	PP1 confirm	PP5 inh counter
CCc1nnc(NS(=O)(=O)c2ccc(NC(=S)NC(=O)/C=C/c3ccc(F)cc3)cc2)s1	3	3	0	.	20*	12	2
O=C(Nc1cccc(F)c1)c1ccccc1	2	0	2	-3	1	.	.
CS(=O)(=O)N(CC(=O)N1CCN(Cc2ccccc2)CC1)c1ccccc1Br	4	-1	-2	-1	-3	.	.
CCOc1ccc(C(CC(=O)O)NC(=O)C(CC)c2ccccc2)cc1 (stereo not drawn)	-3	0	-1	-1	0	.	.
CCOC(=O)Cc1cc(=O)n(-c2nc3ccccc3s2)[nH]1	-1	0	-1	-1	44*	-3	-5
CN(C)c1ccc(NC(=O)C(=O)C2C(=O)Nc3ccccc32)cc1 (stereo not drawn)	7	1	1	-3	21*	1	-1
Cc1ccc(NC(=O)NCC2CCN(Cc3cccc(Cl)c3)CC2)c(Cl)c1	1	2	-20	-2	27*	-6	-3
CCOC(=O)c1ccc(-n2c(O)c(/C=N/NC(=O)C3COc4ccccc4O3)c3ccccc3c2=O)cc1 (stereo not drawn)	-4	-2	0	4	31*	33*	-2
c1ccc(CSc2ncccn2)cc1	-1	2	.	-4	0	.	.
CN(C)c1ccc(-c2cc(O)c3ncccc3c2)cc1	8	1	.	0	21*	21*	-4
Oc1ccccc1C(Nc1nccs1)c1ccc2cccnc2c1O (stereo not drawn)	-2	-3	21*	4	23*	20*	-1
CCCCCCSc1cccc(-c2nc3cc(C)ccn3c2NCc2ccccc2)c1	-1	3	-1	-1	19*	4	0
Brc1ccc(C2=Nn3c(nnc3-c3cccnc3)SC2)s1	0	3	0	1	2	.	.
O=C(N/N=C/c1cc([N+](=O)[O-])ccc1O)c1cccc(N2CCCC2=O)c1	.	3	2	0	25*	21*	-5
Brc1cccc(/C=N/Nc2nc(N3CCCCC3)nc(N3CCCCC3)n2)c1	.	-2	0	-1	-1	.	.
Cc1cc(N/N=C/c2cccc(Cl)c2)nc(-n2nc(C)cc2C)n1	11	3	0	0	18*	23*	-3
CC(=O)CCC(=O)NC1CCCc2c1cnn2-c1ccc(C(C)(C)C)cc1 (stereo not drawn)	-5	2	1	0	-2	.	.
CCSC1=C(C#N)C2(CCCCC2)C(C#N)=C(N)N1	3	0	0	-4	-1	.	.
COc1ccccc1CNC(=O)CN1C(=O)c2ccc([N+](=O)[O-])cc2C1=O	-8	1	1	-3	0	.	.
COc1ccc(N/C=C(\C(C)=O)c2ccc(OC)c(OC)c2)cc1OC	-2	4	0	1	2	.	.
